Data on one compound can be found in the supplement of paper PMC11732987, “Enantioselective OTUD7B fragment discovery through chemoproteomics screening and high-throughput optimisation” (Communications Chemistry, 2025).

Assay in all cases: log2 ratio of Biotin-Ahx-Ub-VS probe labelling (fragment/DMSO); higher = less target engagement (more negative = stronger competition), active = hit call of the paper (q ≤ 0.05, log2 ratio ≤ -1)
Common to all, as to settings: compound concentration: 200 uM; treatment time: 3 h

One assay has as its target USP16 (UniProt Q9Y5T5). The method in brief:
(§1)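 Global-median-normalised Spectronaut label-free quantities were compared by unpaired t-test, and values are average log2 ratios of fragment over vehicle. Only proteins with ≥2 unique peptides were used. HEK293T lysate (495 µg per sample) was treated in triplicate with fragment at 200 µM or vehicle for 3 h and then with Biotin-Ahx-Ub-VS at 0.5 µM final for 1 h. Labelled DUBs were then NeutrAvidin-enriched, digested with LysC and trypsin, and run by diaPASEF LC-MS/MS.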

In the next assay the target is T1, USP19 (UniProt O94966).
T1 sequence (whole entry): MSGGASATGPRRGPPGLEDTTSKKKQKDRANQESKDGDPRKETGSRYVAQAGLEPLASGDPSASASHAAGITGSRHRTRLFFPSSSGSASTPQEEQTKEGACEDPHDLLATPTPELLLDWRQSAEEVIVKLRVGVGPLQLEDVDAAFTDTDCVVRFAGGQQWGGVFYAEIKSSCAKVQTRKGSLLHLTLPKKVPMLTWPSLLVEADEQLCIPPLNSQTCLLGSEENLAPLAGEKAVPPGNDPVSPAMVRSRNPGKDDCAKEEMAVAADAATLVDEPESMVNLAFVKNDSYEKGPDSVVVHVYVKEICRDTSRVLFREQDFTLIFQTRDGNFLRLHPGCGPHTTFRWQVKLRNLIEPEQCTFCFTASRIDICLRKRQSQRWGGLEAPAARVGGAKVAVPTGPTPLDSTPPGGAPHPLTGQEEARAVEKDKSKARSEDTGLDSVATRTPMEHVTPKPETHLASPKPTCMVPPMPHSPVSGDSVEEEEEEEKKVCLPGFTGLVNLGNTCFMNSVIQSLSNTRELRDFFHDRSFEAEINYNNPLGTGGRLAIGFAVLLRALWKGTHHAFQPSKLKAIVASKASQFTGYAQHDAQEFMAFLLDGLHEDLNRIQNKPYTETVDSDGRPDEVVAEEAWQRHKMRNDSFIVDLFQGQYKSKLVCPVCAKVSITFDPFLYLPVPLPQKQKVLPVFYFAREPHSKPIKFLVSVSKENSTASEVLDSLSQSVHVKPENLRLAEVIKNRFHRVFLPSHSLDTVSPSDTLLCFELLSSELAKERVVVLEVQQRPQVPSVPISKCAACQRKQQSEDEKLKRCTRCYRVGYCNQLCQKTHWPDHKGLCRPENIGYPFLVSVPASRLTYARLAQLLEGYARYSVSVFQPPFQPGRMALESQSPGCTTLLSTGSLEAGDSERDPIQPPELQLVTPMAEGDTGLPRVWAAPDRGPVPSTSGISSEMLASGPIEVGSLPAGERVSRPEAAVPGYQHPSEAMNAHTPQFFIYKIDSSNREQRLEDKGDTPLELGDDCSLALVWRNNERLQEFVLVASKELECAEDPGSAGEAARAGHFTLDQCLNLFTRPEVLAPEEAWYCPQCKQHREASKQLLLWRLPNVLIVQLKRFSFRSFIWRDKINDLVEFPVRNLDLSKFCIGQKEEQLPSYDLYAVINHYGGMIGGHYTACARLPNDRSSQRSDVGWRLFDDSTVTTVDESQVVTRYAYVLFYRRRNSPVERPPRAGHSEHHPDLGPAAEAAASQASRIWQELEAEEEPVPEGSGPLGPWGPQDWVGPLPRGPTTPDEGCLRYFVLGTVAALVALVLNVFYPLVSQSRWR
The essentials:
as §1

For another assay, the target named is USP24 (UniProt Q9UPU5). The essentials:
as §1

The target of another assay is T2, USP25 (UniProt Q9UHP3).
T2 sequence (whole entry): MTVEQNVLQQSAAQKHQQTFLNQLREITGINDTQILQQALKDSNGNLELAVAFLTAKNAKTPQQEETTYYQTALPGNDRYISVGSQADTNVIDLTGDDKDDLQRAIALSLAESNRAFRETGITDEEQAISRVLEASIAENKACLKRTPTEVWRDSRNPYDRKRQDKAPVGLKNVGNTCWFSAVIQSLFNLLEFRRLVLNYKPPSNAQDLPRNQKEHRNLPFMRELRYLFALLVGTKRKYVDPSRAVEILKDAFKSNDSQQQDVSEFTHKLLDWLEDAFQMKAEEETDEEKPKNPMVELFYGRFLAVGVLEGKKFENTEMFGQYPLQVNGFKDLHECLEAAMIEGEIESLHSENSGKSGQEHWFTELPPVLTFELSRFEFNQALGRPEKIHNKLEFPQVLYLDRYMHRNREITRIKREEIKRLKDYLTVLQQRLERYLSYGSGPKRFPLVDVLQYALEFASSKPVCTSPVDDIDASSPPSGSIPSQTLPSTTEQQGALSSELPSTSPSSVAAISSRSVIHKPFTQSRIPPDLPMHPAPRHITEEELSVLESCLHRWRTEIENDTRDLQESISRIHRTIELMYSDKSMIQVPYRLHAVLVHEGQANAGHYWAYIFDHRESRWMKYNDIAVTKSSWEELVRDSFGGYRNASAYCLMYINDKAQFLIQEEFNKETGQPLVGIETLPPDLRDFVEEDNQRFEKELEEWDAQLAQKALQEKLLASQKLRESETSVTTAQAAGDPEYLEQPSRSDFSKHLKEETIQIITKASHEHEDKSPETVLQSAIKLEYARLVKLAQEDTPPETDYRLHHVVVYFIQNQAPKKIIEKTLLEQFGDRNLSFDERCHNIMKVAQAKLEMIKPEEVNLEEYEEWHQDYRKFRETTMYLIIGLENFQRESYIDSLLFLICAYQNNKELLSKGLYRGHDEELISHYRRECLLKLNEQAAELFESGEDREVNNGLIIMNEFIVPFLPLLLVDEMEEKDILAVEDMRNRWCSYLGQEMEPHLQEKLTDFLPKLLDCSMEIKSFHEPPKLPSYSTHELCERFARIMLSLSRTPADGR
The essentials:
as §1

In another assay the target is T3, USP28 (UniProt Q96RU2).
T3 sequence (whole entry): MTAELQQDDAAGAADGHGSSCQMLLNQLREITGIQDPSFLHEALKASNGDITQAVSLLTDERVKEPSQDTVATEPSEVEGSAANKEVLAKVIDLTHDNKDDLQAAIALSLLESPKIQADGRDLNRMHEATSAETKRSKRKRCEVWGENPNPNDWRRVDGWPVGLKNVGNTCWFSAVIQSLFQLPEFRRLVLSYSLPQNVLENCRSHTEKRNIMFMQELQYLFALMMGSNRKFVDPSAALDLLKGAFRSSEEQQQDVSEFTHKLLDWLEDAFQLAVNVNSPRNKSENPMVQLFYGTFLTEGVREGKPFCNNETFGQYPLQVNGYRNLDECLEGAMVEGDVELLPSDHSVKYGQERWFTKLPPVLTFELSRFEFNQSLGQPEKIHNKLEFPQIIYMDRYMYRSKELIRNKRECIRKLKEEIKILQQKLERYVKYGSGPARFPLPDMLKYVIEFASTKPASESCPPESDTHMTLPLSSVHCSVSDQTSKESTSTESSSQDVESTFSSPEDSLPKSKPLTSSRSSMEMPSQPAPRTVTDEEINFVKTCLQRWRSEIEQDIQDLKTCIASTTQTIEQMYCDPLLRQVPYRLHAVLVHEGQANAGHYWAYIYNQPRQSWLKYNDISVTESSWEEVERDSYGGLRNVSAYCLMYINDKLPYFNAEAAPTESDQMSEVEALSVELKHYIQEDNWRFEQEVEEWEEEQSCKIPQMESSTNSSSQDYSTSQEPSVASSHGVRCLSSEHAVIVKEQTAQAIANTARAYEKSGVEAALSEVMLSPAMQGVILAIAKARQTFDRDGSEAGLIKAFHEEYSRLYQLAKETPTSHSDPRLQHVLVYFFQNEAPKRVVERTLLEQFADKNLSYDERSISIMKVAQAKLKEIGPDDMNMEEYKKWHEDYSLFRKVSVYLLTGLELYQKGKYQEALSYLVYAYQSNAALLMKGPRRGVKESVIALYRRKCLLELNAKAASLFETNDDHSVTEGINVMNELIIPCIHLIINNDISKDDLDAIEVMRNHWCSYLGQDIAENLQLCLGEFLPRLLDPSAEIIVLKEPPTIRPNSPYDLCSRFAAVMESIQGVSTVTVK
The essentials:
as §1

The structures appear in SMILES notation. A number with no mark means an inactive call.

Chain of USP16 (Q9Y5T5 whole entry, looked up, the tested form may be a part): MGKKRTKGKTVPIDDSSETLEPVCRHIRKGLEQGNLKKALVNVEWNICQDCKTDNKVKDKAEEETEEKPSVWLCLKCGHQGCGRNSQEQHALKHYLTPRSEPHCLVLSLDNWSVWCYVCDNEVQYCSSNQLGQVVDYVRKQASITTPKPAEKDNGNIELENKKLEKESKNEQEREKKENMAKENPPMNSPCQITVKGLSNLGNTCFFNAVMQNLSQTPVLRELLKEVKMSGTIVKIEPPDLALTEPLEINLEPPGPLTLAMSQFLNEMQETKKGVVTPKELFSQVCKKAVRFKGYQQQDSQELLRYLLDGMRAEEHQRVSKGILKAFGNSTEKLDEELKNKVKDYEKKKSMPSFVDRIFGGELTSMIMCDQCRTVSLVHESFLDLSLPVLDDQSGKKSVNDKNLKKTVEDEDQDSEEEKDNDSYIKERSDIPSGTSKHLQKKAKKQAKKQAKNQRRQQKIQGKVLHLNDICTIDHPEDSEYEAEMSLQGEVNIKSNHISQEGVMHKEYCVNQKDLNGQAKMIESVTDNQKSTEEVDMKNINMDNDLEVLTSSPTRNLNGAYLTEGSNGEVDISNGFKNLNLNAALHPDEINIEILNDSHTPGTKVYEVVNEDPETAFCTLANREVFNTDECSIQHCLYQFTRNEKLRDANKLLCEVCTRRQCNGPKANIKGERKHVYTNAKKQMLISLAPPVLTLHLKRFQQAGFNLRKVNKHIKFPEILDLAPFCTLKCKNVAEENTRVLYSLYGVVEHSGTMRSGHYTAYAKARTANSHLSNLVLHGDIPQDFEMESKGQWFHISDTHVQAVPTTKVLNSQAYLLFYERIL
Chain of USP24 (Q9UPU5 whole entry): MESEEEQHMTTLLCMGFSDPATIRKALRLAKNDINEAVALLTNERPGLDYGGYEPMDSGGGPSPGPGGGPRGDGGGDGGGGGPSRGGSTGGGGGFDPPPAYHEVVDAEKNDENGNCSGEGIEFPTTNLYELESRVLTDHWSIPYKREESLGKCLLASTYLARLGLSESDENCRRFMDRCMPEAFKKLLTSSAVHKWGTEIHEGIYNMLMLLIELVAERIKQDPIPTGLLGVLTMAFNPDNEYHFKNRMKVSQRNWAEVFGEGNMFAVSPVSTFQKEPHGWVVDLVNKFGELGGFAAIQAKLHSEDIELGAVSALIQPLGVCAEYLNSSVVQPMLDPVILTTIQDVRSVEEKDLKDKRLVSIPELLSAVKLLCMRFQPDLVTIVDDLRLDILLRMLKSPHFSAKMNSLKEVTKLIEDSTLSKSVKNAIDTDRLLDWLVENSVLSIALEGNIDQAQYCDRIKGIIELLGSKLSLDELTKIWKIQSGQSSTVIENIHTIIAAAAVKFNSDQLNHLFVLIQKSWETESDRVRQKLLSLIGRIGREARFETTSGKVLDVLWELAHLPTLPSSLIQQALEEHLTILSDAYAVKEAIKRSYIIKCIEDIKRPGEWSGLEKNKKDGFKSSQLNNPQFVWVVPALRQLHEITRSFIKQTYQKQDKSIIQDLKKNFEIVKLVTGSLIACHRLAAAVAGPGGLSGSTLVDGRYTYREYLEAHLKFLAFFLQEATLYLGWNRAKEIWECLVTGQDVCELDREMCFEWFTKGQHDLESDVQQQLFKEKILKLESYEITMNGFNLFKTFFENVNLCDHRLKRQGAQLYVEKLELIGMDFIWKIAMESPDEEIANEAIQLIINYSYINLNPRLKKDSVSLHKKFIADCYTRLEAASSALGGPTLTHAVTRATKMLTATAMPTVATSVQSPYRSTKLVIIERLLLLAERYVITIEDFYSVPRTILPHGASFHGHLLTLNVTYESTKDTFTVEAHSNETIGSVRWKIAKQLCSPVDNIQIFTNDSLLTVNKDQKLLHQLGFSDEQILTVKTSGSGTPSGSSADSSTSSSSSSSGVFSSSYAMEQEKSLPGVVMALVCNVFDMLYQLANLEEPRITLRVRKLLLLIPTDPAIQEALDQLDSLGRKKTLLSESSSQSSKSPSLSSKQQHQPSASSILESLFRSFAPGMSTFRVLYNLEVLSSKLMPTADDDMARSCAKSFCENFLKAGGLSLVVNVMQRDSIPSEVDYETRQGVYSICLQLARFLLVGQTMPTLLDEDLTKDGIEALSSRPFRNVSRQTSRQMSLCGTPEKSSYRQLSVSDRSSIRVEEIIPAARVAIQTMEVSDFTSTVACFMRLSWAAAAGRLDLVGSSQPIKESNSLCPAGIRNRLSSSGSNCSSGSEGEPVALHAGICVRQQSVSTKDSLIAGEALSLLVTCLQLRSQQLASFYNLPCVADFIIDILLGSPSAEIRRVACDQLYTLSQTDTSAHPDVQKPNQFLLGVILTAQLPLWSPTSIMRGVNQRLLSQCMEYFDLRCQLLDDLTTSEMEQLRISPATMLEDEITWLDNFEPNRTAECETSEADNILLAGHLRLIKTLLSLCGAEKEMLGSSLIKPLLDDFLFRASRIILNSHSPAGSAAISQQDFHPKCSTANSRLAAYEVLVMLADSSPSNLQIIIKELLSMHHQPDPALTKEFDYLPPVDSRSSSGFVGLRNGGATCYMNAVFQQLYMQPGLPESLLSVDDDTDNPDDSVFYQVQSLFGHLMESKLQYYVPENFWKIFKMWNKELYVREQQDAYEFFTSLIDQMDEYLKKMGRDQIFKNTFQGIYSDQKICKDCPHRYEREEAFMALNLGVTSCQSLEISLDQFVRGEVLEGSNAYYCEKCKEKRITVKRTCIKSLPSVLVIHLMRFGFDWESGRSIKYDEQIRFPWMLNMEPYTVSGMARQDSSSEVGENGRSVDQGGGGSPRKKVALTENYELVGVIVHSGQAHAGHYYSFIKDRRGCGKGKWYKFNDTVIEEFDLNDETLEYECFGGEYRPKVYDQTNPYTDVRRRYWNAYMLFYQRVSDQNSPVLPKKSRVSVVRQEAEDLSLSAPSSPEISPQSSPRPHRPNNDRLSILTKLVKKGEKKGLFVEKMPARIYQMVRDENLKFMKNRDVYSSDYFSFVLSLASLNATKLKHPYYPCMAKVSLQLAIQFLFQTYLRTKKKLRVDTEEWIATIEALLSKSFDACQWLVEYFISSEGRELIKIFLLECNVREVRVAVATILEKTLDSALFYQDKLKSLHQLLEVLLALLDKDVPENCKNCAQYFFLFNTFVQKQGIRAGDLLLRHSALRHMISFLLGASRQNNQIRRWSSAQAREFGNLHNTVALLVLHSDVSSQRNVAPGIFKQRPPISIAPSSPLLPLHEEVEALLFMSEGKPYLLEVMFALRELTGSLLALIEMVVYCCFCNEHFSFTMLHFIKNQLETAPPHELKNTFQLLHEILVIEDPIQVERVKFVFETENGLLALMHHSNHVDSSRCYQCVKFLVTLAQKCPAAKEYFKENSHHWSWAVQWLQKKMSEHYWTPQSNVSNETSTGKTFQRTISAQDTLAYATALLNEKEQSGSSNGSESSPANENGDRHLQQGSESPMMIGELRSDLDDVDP

Take `Cl.O=C(CCl)N1CCn2ncc(O)c2C1`: the “log2 ratio of Biotin-Ahx-Ub-VS probe labelling” value with USP16 was -0.0885; with USP19, -0.754; in the assay with USP24, -1.05 (active); with USP25, -0.877; in the assay with USP28, -1.17 (active).
